This note sets out measurements from PubChem BioAssay (EPA / NIEHS).

Structures are written as SMILES. Calls of active or inactive are those of the source. Rule for the calls: active = hit-call score of the fitted dose curve at least 0.9, where 1 is the maximum; inactive = score below 0.9.

A word on the AC50: it is the concentration giving half of the maximal activity seen.

Sequence of Cytochrome P450 3A4 (Homo sapiens) (P08684 whole entry, looked up): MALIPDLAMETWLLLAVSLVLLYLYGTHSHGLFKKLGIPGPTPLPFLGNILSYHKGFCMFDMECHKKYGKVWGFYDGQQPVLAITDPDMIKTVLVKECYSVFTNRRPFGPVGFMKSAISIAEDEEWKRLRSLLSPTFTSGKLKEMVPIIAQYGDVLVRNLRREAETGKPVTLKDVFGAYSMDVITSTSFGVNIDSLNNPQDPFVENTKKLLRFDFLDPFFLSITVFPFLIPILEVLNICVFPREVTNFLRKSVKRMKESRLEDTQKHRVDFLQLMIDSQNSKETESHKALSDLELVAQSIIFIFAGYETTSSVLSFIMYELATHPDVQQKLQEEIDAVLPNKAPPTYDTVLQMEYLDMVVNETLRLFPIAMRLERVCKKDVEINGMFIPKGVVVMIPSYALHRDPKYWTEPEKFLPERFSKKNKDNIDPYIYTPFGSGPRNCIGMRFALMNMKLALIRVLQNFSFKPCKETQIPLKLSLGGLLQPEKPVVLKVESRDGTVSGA

Read-out in this assay: Cytochrome P450 3A4 (Homo sapiens) (UniProt P08684)
Kind of assay: LTEA_HepaRG_CYP3A4: Life Technologies and Expression Analysis (LTEA) Assay for CYP3A4 using HepaRG (AID 2283487). The following applies: mRNA level, 48 h; actives raise or lower the signal. As to the method: LTEA_HepaRG is a cell based, multiplexed-readout assay that uses HepaRG, a human liver cell line, with measurements taken at 48 hours after chemical dosing on a 96-well plate.LTEA_HepaRG_CYP3A4 is one of 102 assay component(s) measured in the LTEA HepaRG cell culture assay. It is a marker of NR mediated metabolism.Data from the assay component LTEA_HepaRG_CYP3A4 was analyzed into 1 endpoint. This assay endpoint, LTEA_HepaRG_CYP3A4, was analyzed with bidirectional fitting relative to DMSO as the negative control and baseline of activity. Using a type of inducible reporter, measures of mRNA induction for gain or loss-of-signal activity can be used to understand regulation of transcription factor activity. To generalize the intended target to other relatable targets, this assay endpoint is annotated to the cyp intended target family, where the subfamily is xenobiotic metabolism.
A total of 1060 chemcials from the ToxCast library were tested in eight-point concentration-response experiments. Cell culture and cytotoxicity assays were conducted at Thermo Fisher Scientific's Custom Services facility (Madison, WI). A single lot of human HepaRG cells (Thermo Fisher Scientific, Frederick, MD) was used for the cell culture experiments. 96-well format collagen type I coated plates of human HepaRG cells were prepared using established methods. Briefly, cryopreserved HepaRG cells were thawed, plated at a density of approximately 100,000 cells/well in HepaRG Thaw, Plate, and General Purpose media (HPRG770, Thermo Fisher Scientific), and incubated for 48 hours. 0.5% DMSO was selected as vehicle control to balance the requisite need of DMSO in HepaRG cultures to maintain differentiation (for example, baseline metabolism, proportions of hepatocytes vs. cholangiocytes), while enabling further hepatic receptor pathway activation (for example, PXR and CAR) in response to chemical exposure. 48 hours after plating, the culture medium was replaced with HepaRG Serum-Free Incudtion Media. Cells were exposed to each test chemical in duplicate and maintained in CO2 incubators for another 48 hours. Chemical plates were thawed to room temperature and 200x concentrations of treatment groups were prepared. 8-point conentration-reponse curves were made with the highest exposure at 100 uM, followed by half-log dilutions, all in 0.5% DMSO. Each test plate contained variouse controls, induction positive controls (1mM phenobarbital), cytotoxicity positive controls ([…] aflatoxin B1), vehicle controls (0.5% DMSO), and total lysis controls (0.5% DMSO). Cell morphology images were taken using an Essen IncuCyte FLR automated microscope, with six 96-well plates imaged in about 24 minutes. Images were captured and exported and JPEG files. Spent culture media was transfered to black-well plates for the LDH assay, and remaining media was sorted at -80 C for later use. Cells were treated with RLT buffer and frozen until shipped for gene expression analysis. Total RNA was isolated from the cell suspension in 75 uL of Buffer RLT (Qiagen, Germantown, MD 20874) by Quintiles/Expression Analysis (Durham, NC) using a custom isolation procedure. Total RNA from each plate well was transferred to a preamplification plate. Fluidigm's 96.96 Dynamic ArrayTM (Fluidigm, Amsterdam, the Netherlands) technology was used for gene expression analyses by quantitative reverse transcription polymerase chain reaction (qRT-PCR, performed by Quintiles/Expression Analysis, Durham, NC)89. Standard TaqManTM Assays (Applied Biosystems/ThermoFisher Scientific, Foster City, CA) were used to assess the expression of 93 genes selected based on their selectivity and sensitivity to important hepatic receptors known to be modulated by environmental chemicals; importance in human hepatocyte functionality; and hepatotoxicity. […]
In the case of `CCCCCCCCn1sccc1=O`, the concentration at half-maximal activity (AC50) was 81.4 µM (active).
In the case of `CS(=O)(=O)NC(=O)c1cc(Oc2ccc(C(F)(F)F)cc2Cl)ccc1[N+](=O)[O-]`, the AC50 is 1.23 µM (active).
For `O=C(N[C@H](c1ccccc1)[C@@H]1CN2CCC1CC2)c1c(Cl)ccc(C(F)(F)F)c1Cl`, the half-maximal activity concentration (AC50) was 81.2 µM (active).
In the case of `CCOC(=O)[C@]1(c2ccccc2)Oc2ccccc2[C@@H]1N`, the AC50 was 80 µM (active).
Take `CN(C)c1ccccc1`: the compound was classed as inactive.
Regarding `O=C(Oc1ccc(Br)cc1)N1CCN2CCC1CC2`, the AC50 was 33.3 µM (active).
For `CC(O)CCO` (stereo not given), the result was inactive.
As to `Nc1ccc(Oc2ccc(N)cc2)cc1`, the call was inactive.
On the same count and under the same terms, to `COC(=O)c1ccccc1N` belongs “inactive”.
On the same count and under the same terms, to `C[N+](C)(C)CC1CO1` (stereo not given) belongs “inactive”.
The same measure, in the same setting: to `Clc1ccccc1Cl` belongs “inactive”; to `[As]#[In]`, “inactive”.
With `CCCCC(CC)COC(=O)c1ccc(C(=O)OCC(CC)CCCC)c(C(=O)OCC(CC)CCCC)c1` (stereo not given), the result was inactive.
Regarding `O=C1CCCO1`, the outcome was inactive.
Turning to `CC(C)(O)c1cnn2c(-c3ccc(F)c(-c4c(F)cccc4C#N)c3)cnc2n1`, the AC50 was 0.263 µM (active).
As to `Cc1cc(N=Nc2ccccc2C)ccc1N`, the AC50 was 2.94 µM (active).
For the compound `Brc1ccc(Oc2ccccc2)cc1`, the outcome was inactive.
`O=[N+]([O-])C(Br)(CO)CO`: the compound was classed as inactive.
Take `C[C@]12C=CC3=C4CCC(=O)C=C4CC[C@H]3[C@@H]1CC[C@@H]2O`: the AC50 is 0.458 µM (active).
In the case of `c1ccc2c(c1)oc1ccccc12`, the call was inactive.
As for `O=C(Nc1ccccc1)c1ccccc1I`, the result was inactive.
Still for that read-out and setting: under `CC(C)(C)OOC(=O)c1ccccc1` stands “inactive”.
`CO[C@@H]1[C@H](OC(=O)NC(=O)CCl)CC[C@]2(CO2)[C@H]1[C@@]1(C)O[C@@H]1CC=C(C)C`: the outcome was inactive.
Still for that read-out and setting: to `CCN(CC)N=O` belongs “inactive”.
Same read-out and setting: under `c1ccc(NNc2ccccc2)cc1` stands “inactive”.
Still for that read-out and setting: to `CCN(CC)CCO` belongs “inactive”; to `Oc1ccc2ccc3cccc4ccc1c2c34`, “inactive”; to `CCC12COCN1COC2`, “inactive”.
In the case of `CCC[CH2][Sn]([Cl])([CH2]CCC)[CH2]CCC`, the AC50 was 2.27 µM (active).
As for `CN(C)[C@@H]1C(=O)C(C(N)=O)=C(O)[C@@]2(O)C(=O)C3=C(O)c4c(O)cccc4[C@@](C)(O)[C@H]3C[C@@H]12`, the result was inactive.
On to `O=Cc1ccco1`, for which the outcome was inactive.
In the case of `ClC1=C(Cl)C2(Cl)C3C(Cl)C=CC3C1(Cl)C2(Cl)Cl` (stereo not given), the AC50 was 0.927 µM (active).
Consider `CCCCOC(=O)c1ccccc1C(=O)OCc1ccccc1`, for which the compound was called inactive.
`Cc1ccc([N+](=O)[O-])cc1`: the AC50 is 1.39 µM (active).
Regarding `Cc1ccc(N)c(N)c1`, the result was inactive.
As to `Clc1ccc(C(c2ccc(Cl)cc2)C(Cl)Cl)cc1`, the AC50 is 10 µM (active).
For the compound `OCCOCCO`, the compound was classed as inactive.
The same measure, in the same setting: to `Clc1ccc(Cl)c(Cl)c1` belongs “inactive”; to `N#CC(Br)Br`, “inactive”.
With `CC(C)N(Cc1ccccc1)C(=O)C(C)(C)C`, the AC50 is 3.44 µM (active).
